C diff growth = C. difficile growth inhibitors, primary screen, HTS. hit rate 0.25% among 86,000. growth activity, negative = inhibition, % at 16 µg/mL (by protocol). Clostridium difficile clinical isolate growth, OD600, 24 h; hits give low values. AID 1259249, 2017;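 active = mean growth activity at or below -80% and every replicate also at or below -80%; inconclusive = mean at or below -80% but some replicate above -80%; inactive = mean growth activity above -80%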;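 also: 0% = DMSO wells and -100% = levofloxacin 16 µg/mL wells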
Pf Dd2 growth = P. falciparum Dd2 growth inhibitors, primary screen, SYBR Green fluorescence, single dose replicates; 72 h; hits give low values; activity change, % at 10 µM; hit rate 2.3% among 94,000; in the data active = activity change below about -80%; inconclusive = no clear call, values can overlap the other calls
Starred values were filed as active, the others as inactive; ? = inconclusive; . = not tested or not shown. Sampled rows, rich in hits. Any-hit rate of the full collection: about 2.4%.

SMILES | C diff growth | Pf Dd2 growth
C[C@H](CO)N1C[C@H](C)[C@@H](CN(C)Cc2ccc(C(=O)Nc3ccccc3N)cc2)Oc2c(NS(=O)(=O)c3ccc(F)cc3)cccc2C1=O | 4 | -44
CO[C@H]1CN(C)C(=O)c2ccc(NS(=O)(=O)c3cccc(C)c3)cc2OC[C@H](C)NC[C@@H]1C | 5 | 4
C[C@@H]1CN([C@H](C)CO)C(=O)c2cc(NC(=O)NC3CCCCC3)ccc2O[C@@H]1CN(C)Cc1ccccc1 | -7 | -35
CCCN(C)C[C@H]1OCCCC[C@@H](C)Oc2ccc(NC(=O)Nc3ccc(C(F)(F)F)cc3)cc2C(=O)N([C@H](C)CO)C[C@H]1C | -108* | -83*
CCNC(=O)C[C@@H]1CC[C@H]2[C@@H](COC[C@@H](O)CN2C(=O)Nc2ccc(C(F)(F)F)cc2)O1 | -100* | -32
C[C@@H]1CCCCO[C@@H](CN(C)CC2CCCCC2)[C@H](C)CN([C@H](C)CO)C(=O)c2cc(NC(=O)NC3CCCCC3)ccc2O1 | . | -73
CO[C@H]1CN(C)C(=O)c2cc(NC(=O)Cc3ccccc3)ccc2OC[C@H](C)N(C(=O)c2ccccc2F)C[C@H]1C | . | -89*
CCCC#Cc1ccc2c(c1)O[C@H](CN(C)Cc1ccncc1)[C@H](C)CN([C@H](C)CO)S2(=O)=O | 6 | -37
COc1cccc(C#Cc2ccc([C@H]3[C@@H](CO)N4C(=O)CN(C(=O)Cc5ccccc5)C[C@H]34)cc2)c1 | 2 | -94*
O=C(C[C@H]1CC[C@@H]2[C@H](COC[C@H](O)CN2C(=O)c2ccc(F)cc2)O1)Nc1nccs1 | . | 10
C[C@@H]1CN([C@H](C)CO)C(=O)c2c(c3ccccc3n2C)-c2ccccc2CO[C@@H]1CN(C)S(=O)(=O)c1ccc(C(F)(F)F)cc1 | 2 | -86*
CC(C)NC(=O)N1[C@@H](CO)[C@@H](c2ccccc2)C12CN(Cc1ccc(Cl)cc1)C2 | 0 | -69
COc1ccc(S(=O)(=O)N(C)C[C@@H]2OCc3ccccc3-c3c(n(C)c4ccccc34)C(=O)N([C@H](C)CO)C[C@H]2C)cc1 | . | -78
C[C@@H]1CCCCO[C@@H](CN(C)Cc2ccc(C(=O)Nc3ccccc3N)cc2)[C@@H](C)CN([C@H](C)CO)C(=O)c2cc(NC(=O)Nc3ccccc3)ccc2O1 | . | -75
C[C@H](CO)N1C[C@H](C)[C@H](CN(C)C(=O)Nc2cccc(C(F)(F)F)c2)OCc2ccccc2-c2ccccc2C1=O | 2 | -32
C[C@@H]1CN([C@H](C)CO)C(=O)c2cc(NC(=O)Nc3ccc(C(F)(F)F)cc3)ccc2O[C@@H](C)CCCCO[C@H]1CN(C)C | 33 | -80
COc1ccc(NC(=O)Nc2ccc3c(c2)CC(=O)N([C@H](C)CO)C[C@@H](C)[C@H](CN(C)C(=O)NC(C)C)O3)cc1 | 1 | 8
COc1ccc(NC(=O)Nc2ccc3c(c2)C(=O)N([C@H](C)CO)C[C@H](C)[C@H](CN(C)CC2CCCCC2)OCCCC[C@@H](C)O3)cc1 | -1 | -62
COc1ccccc1C#Cc1ccc([C@@H]2[C@H](C#N)N(C(=O)C3CCCC3)[C@H]2CO)cc1 | -6 | -79
C[C@@H]1CN([C@@H](C)CO)C(=O)c2cc(NC(=O)Nc3ccccc3)ccc2O[C@@H]1CN(C)S(=O)(=O)c1ccccc1 | 12 | 13
COc1ccc2c3c([nH]c2c1)[C@H](CO)N(Cc1ccc(Cl)cc1)CC31CCN(Cc2nccs2)CC1 | 5 | -93*
CNC[C@H]1Oc2ncc(C#Cc3cccc(OC)c3)cc2C(=O)N([C@H](C)CO)C[C@H]1C | 0 | -83*
Cc1ccc(S(=O)(=O)Nc2cccc3c2O[C@@H](CN(C)Cc2ccc(C(=O)Nc4ccccc4N)cc2)[C@H](C)CN([C@@H](C)CO)C3=O)cc1 | 6 | -72
C[C@@H]1CN([C@@H](C)CO)C(=O)Cc2cc(NS(=O)(=O)c3cccs3)ccc2O[C@@H]1CN(C)Cc1ccc(C(=O)Nc2ccccc2N)cc1 | 10 | -68
COc1ccc(NC(=O)Nc2ccc3c(c2)C(=O)N([C@@H](C)CO)C[C@H](C)[C@@H](CN(C)C(=O)Cc2ccccc2)OCCCC[C@@H](C)O3)cc1 | 5 | -86*
SMILES | C diff growth | Pf Dd2 growth
C[C@@H]1CN([C@H](C)CO)C(=O)c2cccc(NC(=O)CCCCCC(=O)Nc3ccccc3N)c2O[C@@H]1CN(C)S(=O)(=O)c1cccs1 | 5 | -84*
COCC(=O)Nc1ccc2c(c1)[C@@H]1C[C@H](CC(=O)N3CCOCC3)O[C@@H](CO)[C@@H]1O2 | -5 | 15
C[C@H](CO)N1C[C@H](C)[C@@H](CN(C)Cc2ccc(C(F)(F)F)cc2)OCCCC[C@H](C)Oc2ccc(NC(=O)Cc3ccccc3)cc2C1=O | . | -81*
C[C@@H]1CN([C@H](C)CO)C(=O)Cc2cc(NC(=O)Cn3cnnn3)ccc2O[C@@H]1CN(C)C(=O)NC1CCCCC1 | -2 | 8
COc1ccc(NC(=O)Nc2ccc3c(c2)C(=O)N([C@H](C)CO)C[C@H](C)[C@H](CN(C)S(=O)(=O)c2ccc(F)cc2)OCCCC[C@@H](C)O3)cc1 | 4 | ?
O=C(c1ccccc1)N1C[C@H]2[C@@H](c3ccccc31)[C@@H](CO)N2S(=O)(=O)c1ccccc1 | 3 | -3
CN(C)c1ccc2c(c1)[C@@H]1C[C@@H](CC(=O)N3CCc4ccccc4C3)O[C@@H](CO)[C@@H]1O2 | -7 | -86*
Cc1ccc(S(=O)(=O)N(C)C[C@H]2Oc3ccc(NC(=O)Cc4cn(C)c5ccccc45)cc3C(=O)N([C@H](C)CO)C[C@@H]2C)cc1 | -1 | -83*

Assay outcomes as filed in PubChem BioAssay.
